Vaccinia mCherry – vaccinia inhibition (mCherry reporter); Vaccinia virus mCherry reporter infection, fluorescence; Potency, µM (top dose mostly 36.5 µM), actives largely listed as inhibitors; 310,000 tested, 0.63% active; calls by dose curve; tested in A549 cells; further: nearly all actives have a fitted effect of over 35% in size
LASV entry inh – blocks Lassa virus binding to or entry into cells; 300,000 tested, 1.2% active; Lassa virus pseudotype entry inhibition, cell reporter; Potency, µM (titrated, usually from 37.9 µM), actives largely listed as inhibitors; AID 540256; calls by dose curve; tested in HEK293 cells; further: nearly all actives have a fitted effect of over 50% in size
HCV inh – HCV inhibition; Huh7.5.1 HCVcc-Cre infection, luciferase reporter, 44 h; 340,000 tested, 3.4% active; Potency, µM (doses to about 41.8 µM), most hits filed as inhibitors; active means well fitted inhibition curve with a large enough effect; inconclusive means small, poorly fitted or top-dose-only effect, or another doubt; inactive means no such curve, though single readings can be large or run the other way
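Antiviral activity was scored by luciferase reporter output from cells infected with HCVcc-Cre (~0.5 moi) in presence of compound, 44 h infection period, cells seeded 1,000/well 4 h prior.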
FMDV inh – foot and mouth disease virus antiviral activity; Potency, µM (titrated, usually from 57.9 µM), actives largely listed as inhibitors; FMDV antiviral cell-based qHTS; 410,000 tested, 1.2% active; calls by dose curve; tested in HEK293T cells; further: read-out not given here; nearly all actives have a fitted effect of over 45% in size
VACV Venus inh – inhibitors of vaccinia virus (Venus reporter) | Vaccinia virus Venus reporter expression, fluorescence | 330,000 tested, 0.46% active | Potency, µM (titrated, usually from 36.5 µM), actives largely listed as inhibitors | AID 720580; calls by dose curve; tested in A549 cells; further: nearly all actives have a fitted effect of over 30% in size
Marburg entry inh – inhibitors of Marburg virus binding or cell entry; Marburg virus pseudotyped entry inhibition, cell reporter; 300,000 tested, 1.8% active; Potency, µM (series often up to 37.8 µM), actives largely listed as inhibitors; calls by dose curve; tested in HEK293 cells
A number is an active result; 0 = inactive; ? = inconclusive; - = not tested or not shown; ! = not active in a repeat; [ ] = another dose, or the depositor's remark. Compounds with a hit are over-represented: about 5.3% of the library has one in this group of screens.

SMILES | Vaccinia mCherry | LASV entry inh | HCV inh | FMDV inh | VACV Venus inh | Marburg entry inh
C=CCn1c(O)c(C(CC)=NCc2cc(OC)cc(OC)c2)c(=O)[nH]c1=O | ? | 5.8µM | 0 | 0 | ? | ?
O=C(Nc1cccc(Cl)c1)N1CCN2C(=O)c3ccccc3C12c1ccccc1 (centres undefined) | ? | 0 | ? | ? | ? | ?
CC(C)Cn1c(SCC(=O)NC(=O)NC2CCCC2)nc2ccccc21 | ? | 0 | 11µM | ? | 0 | ?
CN(C)c1ccc(/C=C\C=C/c2ccnc3ccccc23)cc1 | 0 | - | - | - | 0 | -
NC(=O)CC(NC(=O)c1ccccc1)c1ccc(NCc2ccccc2)c([N+](=O)[O-])c1 (centres undefined) | 0 | - | 10µM | 0 | 0 | -
CN(C)c1ccc(CC2CCc3ccccc32)cc1 (centres undefined) | 0 | - | - | - | 0 | -
C[C@@H]1N[S+](=O)([O-])c2cc(Cl)ccc2O[C@H]1c1ccccc1 | - | 0 | - | - | - | -
Cc1cc(/C=N/NC(=O)c2cccs2)c(C)n1-c1ccccc1 | - | 2.1µM | ? | 13µM | - | ?
CCc1cc(C(=O)N2CCCC(C(=O)c3cccc4ccccc34)C2)n(C)n1 (centres undefined) | 0 | - | 10µM | ? | 0 | ?
Cn1c(=O)c2c(nc(NCCO)n2CCc2ccccc2)n(C)c1=O | 0 | 0 | ? | - | 0 | ?
CN(CC(=O)Nc1ccc(F)cc1F)S(=O)(=O)c1ccc(C(=O)N2CCOCC2)s1 | 0 | 0 | - | 0 | 0 | -
C=CCN(c1ccccc1)S(=O)(=O)c1cccc(C(=O)Nc2ccc(N3CCOCC3)cc2)c1 | ? | ? | 7.1µM | 22µM | ? | ?
O=c1c2ccccc2nc(/C=C\c2ccccc2[N+](=O)[O-])n1-c1ccccc1O | ? | 7.9µM | 0 | ? | ? | ?
COc1cc(/C=N/NC(=O)c2ccc(COc3cc(C)ccc3C(C)C)cc2)cc(OC)c1O | 0 | ? | ? | ? | 0 | ?
O=C(Nc1cccc(-c2cn3ccccc3n2)c1)c1cccc(Cl)c1 | ? | ? | 11µM | ? | 14µM | ?
O=C(c1cc(-c2ccncc2)nc2ccccc12)N1CCN(c2ncccn2)CC1 | 0 | 0 | ? | 0 | 0 | 1.12µM
S=C(NC1CCCC1)N1CCN(c2cccc(Cl)c2)CC1 | - | - | 13µM | ? | - | -
O=C1CCCCC1Nc1ccc2ccccc2c1 (centres undefined) | ? | ? | ? | 0 | 0 | 3.5µM
Cc1ccc(OCc2cc(C(=O)N3CCC(Oc4cccnc4)CC3)no2)cc1C | - | - | 0 | 0 | - | -
C[C@H](CO)N1C[C@H](C)[C@H](CN(C)S(=O)(=O)c2cn(C)cn2)Oc2ccc(NC(=O)Nc3ccc(C(F)(F)F)cc3)cc2CC1=O | 0 | - | 0 | 0 | 0 | -
Cc1ccc(Nc2nc(N)nc(CN3CCN(c4ccccc4)CC3)n2)cc1Cl | - | 0 | ? | 0 | - | 0
CO[C@H]1[C@H](NC(=O)c2ccco2)c2ccccc2C12CCN(Cc1cc(Cl)ccc1O)CC2 | ? | - | - | 0 | 0 | -
OC1(c2cccnc2)CCN(Cc2ccc3c(c2)CN(Cc2cccc4nccnc24)CCO3)CC1 | 0 | - | - | 0 | 0 | -
Cc1ccc2nc(-c3ccc(C)c(NC(=O)COc4ccc(Br)cc4)c3)oc2c1 | 0 | - | - | - | 0 | -
CC(C)(C)C(=O)N1CCN(c2ccc(NC(=O)c3ccc([N+](=O)[O-])o3)cc2)CC1 | 11.2µM | ? | ? | 0 | ? | ?
SMILES | Vaccinia mCherry | LASV entry inh | HCV inh | FMDV inh | VACV Venus inh | Marburg entry inh
CCOC(=O)c1cnc2c(C(=O)OC)cccc2c1NCc1ccco1 | - | 0 | 0 | 0 | - | 0
Cc1ccc(C(C)C)cc1NC(=O)Nc1ccc([N+](=O)[O-])cc1 | ? | - | 12.6µM | ? | 10µM | -
Cc1cc(NC(=O)c2cccc(COc3ccc(Br)cc3)c2)no1 | 0 | 13µM | ? | 0 | 0 | 7.3µM
COc1ccc(/C=N/NC(=O)c2ccncc2)cc1CN1CCOCC1 | 0 | 0 | 0 | 0 | 0 | 0
Cc1cc(C)nc(SCC(=O)Nc2ccc(S(=O)(=O)NC(C)(C)C)cc2)n1 | - | 0 | 11µM | 0 | - | ?
COc1cccc(NC(=O)c2oc3ccc(S(=O)(=O)N(C)C4CCCCC4)cc3c2C)c1 | 0 | 0 | - | 0 | 0 | -
O=C1[C@H](Cc2ccccc2)NC/C=C\C[C@@H](c2ccco2)N1Cc1ccccc1 | 0 | - | - | - | 0 | -
CCOc1ccc(-c2cn3ccccc3n2)cc1 | 0 | ? | 0 | 0 | ? | 3.5µM
Fc1ccc(-c2nc(-c3c[nH]c4ccccc34)cs2)cc1 | 0 | - | - | - | 0 | -
CCC1C(=O)NCCN1Cc1ccc2c(c1)CN(Cc1ccc3c(c1)OCCO3)CCO2 (centres undefined) | 0 | - | - | 0 | 0 | -
COc1ccc(C2Nc3ccc(NC(=O)CO)cc3C(=O)N2Cc2cccc(Cl)c2)cc1COc1ccc(NC(C)=O)cc1 (centres undefined) | 0 | - | - | - | 0 | -
COc1ccc(Cl)cc1NC(=O)C(C)N(C)Cc1ccc(C(F)(F)F)cc1 (centres undefined) | 0 | 0 | 14.1µM | ? | 0 | ?
CSc1ccc(/C=C2\C=C(C(O)c3ccc(SC)cc3)c3ccccc32)cc1 (centres undefined) | 0 | - | - | - | ? | -
Cc1ccc(-n2ncc(C(=O)Nc3cc(Cl)cc(Cl)c3)c2C2CCNCC2)cc1C | - | - | 12.6µM | ? | - | -
COC(=O)c1cn(-c2ccccc2)nc1-c1ccncc1 | 0 | 0 | 0 | 0 | 0 | 0
COc1ccc(C(=O)Nc2nnc(-c3cccs3)s2)cc1 | 0 | ? | ? | 0 | 0 | 3.2µM
CCOC(=O)c1c(NC(=O)CSc2nnc(C)s2)sc2c1CCCCC2 | ? | 0 | 10µM | ? | 0 | ?
CCOC(=O)c1sc2ncn(CC(=O)Nc3ccc(OCC)cc3)c(=O)c2c1C | 0 | ? | - | 0 | 0 | 0
NCC(c1ccccc1)(c1ccccc1)c1ccccc1 | 0 | 0 | 0 | 0 | 0 | 7.94µM
O=C1CCCc2nc(N3CCN(c4ccccc4)CC3)ncc21 | - | ? | 0 | 0 | - | ?
COC(=O)c1ccc(Cn2cnc3c(sc4nc(N5CCOCC5)c5c(c43)CCCC5)c2=O)o1 | ? | ? | 11µM! | 0 | 0 | ?
COc1ccc(-c2c(C)nn3c(-c4ccccc4)cc(-c4ccccc4)nc23)cc1 | 0 | 0 | - | 0 | 0 | 0
O=C(Nc1nnc(-c2ccccc2)s1)C1CCCN(C(=O)c2ccoc2)C1 (centres undefined) | 0 | - | - | - | 0 | -
Cc1c(C(=O)NCc2ccccc2Cl)sc2nc3n(c(=O)c12)CCCCC3 | 0 | ? | - | 0 | 0 | -
COc1ccc2c(c1)OC1(O)COc3cc(OC)c(OC)cc3C1=C2 (centres undefined) | 0 | - | - | 0 | 0 | -
CCc1nc(N2CCN(C(C)=O)CC2)c(C#N)c2c1COC(C)(C)C2 | - | - | 0 | 0 | - | -
O=C(C1CCN(S(=O)(=O)c2ccc3ccccc3c2)CC1)N1CCN(c2ncccn2)CC1 | 0 | ? | ? | 28µM | 0 | ?
COC(=O)Cc1ccc(NC(=O)c2ccc3c(c2)C(=O)N(Cc2cccnc2)C3=O)cc1 | 0 | 0 | 0 | ? | 0 | 0
CC(C)[C@H]1COCCS(=O)(=O)N1Cc1ccccc1F | ? | - | 0 | 0 | 1µM | -
CCOC(=O)Cc1ccc(NC(=O)c2ccc(C(C)(C)C)cc2)cc1 | ? | 13µM | 7.1µM | 18µM | ? | 13µM
